From PubChem BioAssay (Tox21) come the findings set out here.

Unmarked numbers belong to inactive results. Inconclusive results are not listed. Calls of active or inactive are those of the source. Unless noted, calls come from the whole dose curve; as a rule, active = well fitted curve in the direction sought with a large enough effect in the repeat runs; inconclusive = weak or mixed curves; inactive = no such curve, though single readings can be large; an effect the other way counts as inactive or inconclusive.

Assay [1] can be described thus: Human pregnane X receptor (PXR) small molecule agonists, qHTS cell viability counter screen (AID 1346977). Note: nearly all actives have a fitted effect of over 50% in size. The method in brief:
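Readout is CellTiter-Fluor fluorescence from PXR-Luc HepG2 cells. Plated cells rested 5hr, then were treated with compounds for 24hr at 37C and 5% CO2, with reagent present during the last hour.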

Assay [2] is described as follows: Caspase-3/7 induction in HepG2 cells by small molecules, qHTS assay (AID 1346978). Note: nearly all actives have a fitted effect of over 15% in size. A digest of the protocol: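 Wild-type HepG2 cells (2,000/well) were settled 5 h at 37 C, 5% CO2, then exposed to compounds in DMSO for 17 h. Caspase-3/7 activity was read by luminescence 30 min after adding Caspase-Glo 3/7 reagent at room temperature.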
Background: Quantitative high-throughput screening tests each substance at several concentrations.

The nature of assay [3]: Caspase-3/7 induction in CHO-K1 cells by small molecules, qHTS cell viability counter screen (AID 1346979). Note: nearly all actives have a fitted effect of over 35% in size. A digest of the protocol:
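To flag cytotoxic compounds, treated CHO-K1 wild-type cells were given CellTiter-Fluor at 16hr and read fluorescently after 1hr at 37C; the caspase-3/7 luminescence was measured in these same wells.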

Assay [4] can be described thus: Caspase-3/7 induction in CHO-K1 cells by small molecules, qHTS assay (AID 1346980). Note: nearly all actives have a fitted effect of over 15% in size. A digest of the protocol:
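Wild-type cells were seeded at 1,500 per well and settled 5 hr at 37 C, 5% CO2, then exposed to DMSO-dissolved compounds for 17 hr. Caspase-Glo 3/7 reagent was added, and luminescence was read after 30min at room temperature.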

Assay [5] can be described thus: Caspase-3/7 induction in HepG2 cells by small molecules, qHTS cell viability counter screen (AID 1346981). Note: series mostly up to about 92 µM; nearly all actives have a fitted effect of over 30% in size. The method in brief: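 Counter screen for cytotoxicity: HepG2 exposed 16 hr to compounds, then CellTiter-Fluor viability signal (fluorescence, 1 hr reagent incubation).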
Assay [6] has as its target Acetylcholinesterase (Homo sapiens) (UniProt P22303). In words: Acetylcholinesterase (AChE) small molecule antagonists: colormetric cell-based qHTS assay (AID 1347395; calls by dose curve; note: nearly all actives have a fitted effect of over 30% in size). A digest of the protocol: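 Neuroblastoma line SH-SY5Y supplied the enzyme; cells were preincubated with compound for 30 min at 37 C and 5% CO2. Acetylthiocholine with DTNB was then added for 90 min at 37 C, and thiocholine was measured by colour.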

Assay [7] shares this target. In words: Acetylcholinesterase (AChE) small molecule antagonists: enzyme-based qHTS assay (AID 1347397; calls by dose curve; note: nearly all actives have a fitted effect of over 55% in size). The conditions noted are these: Potency: AChE enzyme activity inhibition; outcome: AChE enzyme activity inhibition. A digest of the protocol:
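Human recombinant acetylcholinesterase; substrate acetylthiocholine; thiocholine quantified with DTNB (colorimetric). Compound preincubation 30 min RT; reaction 10 min RT.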

The target is the same in assay [8]. In words: Acetylcholinesterase (AChE) small molecule antagonists: fluorescence cell-based qHTS assay (AID 1347398; calls by dose curve; note: nearly all actives have a fitted effect of over 50% in size). The conditions noted are these: Potency: AChE activity; outcome: AChE activity. A digest of the protocol:
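Thiocholine generated from acetylthiocholine by SH-SY5Y cell AChE is detected with Thiolite Green (Ex/Em 490/520 nm) after 40 min at room temperature, following 30 min compound pretreatment at 37 C.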

For assay [9] the target is unchanged. In words: Acetylcholinesterase (AChE) small molecule antagonists: enzyme-based qHTS assay with human liver microsomes (AID 1347399; calls by dose curve; note: nearly all actives have a fitted effect of over 60% in size). The conditions noted are these: Potency: qHTS inhibition; outcome: qHTS inhibition. The method in brief:
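Recombinant human AChE (50 mU/mL in the enzyme mix) and human liver microsomes (0.25 mg/mL final) were preincubated with compound and NADPH (0.25 mg/mL final) for 30 min at 37 C. Acetylthiocholine/DTNB was then added; thiocholine was read colorimetrically after 10 min at room temperature.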

Assay [10] deals with Cytochrome P450 2D6 (Homo sapiens) (UniProt P10635). In words: Cytochrome P450 Family 2 Subfamily D Member 6 (CYP2D6) small molecule antagonists: luciferase reporter qHTS assay (AID 1671196). For activity change, negative = inhibition: series mostly up to about 120 µM. Note: nearly all actives have a fitted effect of over 50% in size. Note: potency is the fitted concentration of half-maximal effect. A digest of the protocol:
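Inhibition of CYP2D6 was gauged by loss of luminescence, since light produced tracks the luciferin generated from a proluciferin substrate. A 10 min room-temperature preincubation preceded 1 h NADPH-supported turnover.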
For orientation: Reporter assays use an easily measured gene product as a stand-in for the process of interest.

Assay [11] deals with Cytochrome P450 2C19 (Homo sapiens) (UniProt P33261). In words: Cytochrome P450 Family 2 Subfamily C Member 19 (CYP2C19) small molecule antagonists: luciferase reporter qHTS assay (AID 1671197). For activity change, negative = inhibition: series mostly up to about 120 µM. Note: nearly all actives have a fitted effect of over 65% in size. Note: potency is the fitted concentration of half-maximal effect. A digest of the protocol:
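Enzyme-substrate mix with proluciferin substrate (P450-Glo CYP2C19 system) preincubated with compounds 10 min at room temperature; NADPH regeneration solution added, 37C for 1 h; detection reagent stops reaction, luminescence read after 20 min. Ketoconazole positive control.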

Assay [12] concerns the target Cytochrome P450 1A2 (Homo sapiens) (UniProt P05177). In words: Cytochrome P450 Family 1 Subfamily A Member 2 (CYP1A2) small molecule antagonists: luciferase reporter qHTS assay (AID 1671199). Note: series mostly up to about 120 µM; nearly all actives have a fitted effect of over 50% in size. The method in brief: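 Signal from luciferin formed by CYP1A2 from a proluciferin substrate is read as luminescence, expressed in relative luminescence units. Compounds sit with enzyme 10 min, NADPH-driven reaction runs 1 h, all at room temperature.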

Assay [13] addresses Voltage-gated inwardly rectifying potassium channel KCNH2 (Homo sapiens) (UniProt Q12809). In words: Human Ether-a-go-go-Related Gene (hERG) channel small molecule antagonists: fluorescence cell-based qHTS assay (AID 1671200). The method in brief: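 Measured: Tl+ flux via fluorescence (480/540 nm) in hERG-expressing U2OS cells after 1 h dye loading at room temperature.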
In general terms: The hERG channel carries a current that helps repolarise heart muscle cells.

Assay [14] concerns the target Cytochrome P450 3A4 (Homo sapiens) (UniProt P08684). In words: Cytochrome P450 Family 3 Subfamily A Member 4 (CYP3A4) small molecule antagonists: luciferase reporter qHTS assay (AID 1671201). A digest of the protocol:
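Setup: enzyme-substrate mix, compound pin transfer, 10 min RT. Reaction: NADPH regeneration solution, 1 h RT. Readout: detection reagent stops turnover, luminescence measured after 20 min, expressed in relative luminescence units.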

Assay [15] has as its target Nuclear receptor subfamily 1 group I member 2 (Homo sapiens) (UniProt O75469). In words: Human pregnane X receptor (PXR) small molecule agonists, qHTS assay (AID 1346982). Note: nearly all actives have a fitted effect of over 35% in size. Note: potency is the fitted concentration of half-maximal effect. A digest of the protocol:
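Luminescence (ONE-Glo, 30 min RT) after 24 hr compound exposure of PXR-Luc HepG2 cells; cells rested 5 hr post-plating in 5% charcoal-stripped FBS medium.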

Assay [16] addresses Nuclear receptor subfamily 1 group I member 2 (Rattus norvegicus) (UniProt Q9R1A7). In words: Rat pregnane X receptor (rPXR) activation by small molecules, qHTS assay (AID 1346983). Note: nearly all actives have a fitted effect of over 20% in size. The conditions noted are these: rPXR luciferase reporter cells, One-Glo luminescence, 24 h; active compounds read high. A digest of the protocol: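 Cell-based rPXR luciferase reporter assay, 2,000 cells per well, rested 5hr at 37 C before compound addition in DMSO, then 24 hr at 37 C. One-Glo reagent was added and luminescence read after 30 min at room temperature.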

Assay [17] deals with Nuclear receptor subfamily 1 group I member 2 (Homo sapiens) (UniProt O75469). In words: Human pregnane X receptor (PXR) activation by small molecules, qHTS assay (AID 1346985). Note: nearly all actives have a fitted effect of over 40% in size. The method in brief:
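DPX-2 cells (HepG2 co-transfected with a PXR response element and a CYP3A4-promoter luciferase construct) were seeded at 2,000 per well, rested 5 hr at 37C, then exposed to DMSO-dissolved compounds for 24 hr. Activation was read as luciferase luminescence.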

Assay [18] deals with Cytochrome P450 2C9 (Homo sapiens) (UniProt P11712). In words: Cytochrome P450 Family 2 Subfamily C Member 9 (CYP2C9) small molecule antagonists: luciferase reporter qHTS assay (AID 1671198). The method in brief:
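CYP2C9 activity was measured with a P450-Glo proluciferin substrate. Enzyme–substrate mix was held with compound for 10 min at room temperature, then NADPH regeneration solution was added for 1 h at 37C. Luciferin product was read as luminescence.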
% is set by controls: 0 for no effect and ±100 for the full control effect.

Chain of Nuclear receptor subfamily 1 group I member 2 (Homo sapiens) (O75469 whole entry, looked up): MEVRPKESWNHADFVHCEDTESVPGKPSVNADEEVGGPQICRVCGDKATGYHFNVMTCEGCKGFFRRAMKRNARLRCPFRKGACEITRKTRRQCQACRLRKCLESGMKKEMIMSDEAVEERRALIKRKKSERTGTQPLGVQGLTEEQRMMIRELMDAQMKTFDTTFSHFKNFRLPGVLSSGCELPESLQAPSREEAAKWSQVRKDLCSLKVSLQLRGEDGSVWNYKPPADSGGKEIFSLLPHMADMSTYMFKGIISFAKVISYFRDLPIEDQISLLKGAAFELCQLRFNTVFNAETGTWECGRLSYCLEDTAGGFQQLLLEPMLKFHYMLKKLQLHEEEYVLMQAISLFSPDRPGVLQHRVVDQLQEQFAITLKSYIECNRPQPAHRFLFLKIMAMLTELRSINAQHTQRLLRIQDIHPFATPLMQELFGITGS
Chain of Cytochrome P450 2D6 (Homo sapiens) (P10635 whole entry, looked up): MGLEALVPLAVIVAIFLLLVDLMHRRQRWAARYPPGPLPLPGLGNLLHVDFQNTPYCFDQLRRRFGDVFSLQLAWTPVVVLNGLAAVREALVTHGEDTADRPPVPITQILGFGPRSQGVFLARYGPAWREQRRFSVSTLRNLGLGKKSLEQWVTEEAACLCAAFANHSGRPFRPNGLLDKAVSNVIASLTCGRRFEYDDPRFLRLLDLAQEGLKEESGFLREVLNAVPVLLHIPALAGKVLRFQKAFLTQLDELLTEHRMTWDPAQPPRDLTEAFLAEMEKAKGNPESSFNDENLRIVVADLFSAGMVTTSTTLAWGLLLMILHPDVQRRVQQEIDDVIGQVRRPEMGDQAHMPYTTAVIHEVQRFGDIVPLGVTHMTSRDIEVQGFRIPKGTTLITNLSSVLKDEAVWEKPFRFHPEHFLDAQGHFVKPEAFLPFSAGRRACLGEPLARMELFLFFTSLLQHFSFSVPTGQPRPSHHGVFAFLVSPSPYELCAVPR
Chain of Cytochrome P450 1A2 (Homo sapiens) (P05177 whole entry, looked up): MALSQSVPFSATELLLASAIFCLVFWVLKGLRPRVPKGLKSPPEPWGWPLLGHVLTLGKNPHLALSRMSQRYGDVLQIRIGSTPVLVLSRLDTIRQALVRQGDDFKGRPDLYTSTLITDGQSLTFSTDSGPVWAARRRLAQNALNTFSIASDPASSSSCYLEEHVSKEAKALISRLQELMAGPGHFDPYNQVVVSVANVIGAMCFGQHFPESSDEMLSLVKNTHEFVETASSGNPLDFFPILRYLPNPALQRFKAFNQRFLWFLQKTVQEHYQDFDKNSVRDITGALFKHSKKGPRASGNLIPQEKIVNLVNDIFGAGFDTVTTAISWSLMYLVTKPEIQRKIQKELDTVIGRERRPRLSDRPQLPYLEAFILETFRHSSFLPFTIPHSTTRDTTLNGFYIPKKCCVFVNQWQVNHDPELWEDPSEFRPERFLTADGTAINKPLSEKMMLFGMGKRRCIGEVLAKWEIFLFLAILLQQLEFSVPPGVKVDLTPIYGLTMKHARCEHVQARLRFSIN
Chain of Cytochrome P450 2C19 (Homo sapiens) (P33261 whole entry, looked up): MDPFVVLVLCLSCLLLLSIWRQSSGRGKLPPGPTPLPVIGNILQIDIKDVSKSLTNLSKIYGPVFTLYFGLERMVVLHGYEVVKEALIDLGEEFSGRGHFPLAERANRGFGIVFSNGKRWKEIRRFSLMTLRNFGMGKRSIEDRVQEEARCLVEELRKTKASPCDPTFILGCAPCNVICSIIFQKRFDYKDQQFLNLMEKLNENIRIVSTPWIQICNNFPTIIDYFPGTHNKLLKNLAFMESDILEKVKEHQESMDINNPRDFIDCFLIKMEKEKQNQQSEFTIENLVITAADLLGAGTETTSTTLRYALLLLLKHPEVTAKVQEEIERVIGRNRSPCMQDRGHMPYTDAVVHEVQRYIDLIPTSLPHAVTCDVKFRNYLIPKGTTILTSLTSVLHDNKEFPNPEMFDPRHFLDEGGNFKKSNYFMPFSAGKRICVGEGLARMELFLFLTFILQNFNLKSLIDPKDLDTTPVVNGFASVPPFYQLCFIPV
Chain of Cytochrome P450 2C9 (Homo sapiens) (P11712 whole entry, looked up): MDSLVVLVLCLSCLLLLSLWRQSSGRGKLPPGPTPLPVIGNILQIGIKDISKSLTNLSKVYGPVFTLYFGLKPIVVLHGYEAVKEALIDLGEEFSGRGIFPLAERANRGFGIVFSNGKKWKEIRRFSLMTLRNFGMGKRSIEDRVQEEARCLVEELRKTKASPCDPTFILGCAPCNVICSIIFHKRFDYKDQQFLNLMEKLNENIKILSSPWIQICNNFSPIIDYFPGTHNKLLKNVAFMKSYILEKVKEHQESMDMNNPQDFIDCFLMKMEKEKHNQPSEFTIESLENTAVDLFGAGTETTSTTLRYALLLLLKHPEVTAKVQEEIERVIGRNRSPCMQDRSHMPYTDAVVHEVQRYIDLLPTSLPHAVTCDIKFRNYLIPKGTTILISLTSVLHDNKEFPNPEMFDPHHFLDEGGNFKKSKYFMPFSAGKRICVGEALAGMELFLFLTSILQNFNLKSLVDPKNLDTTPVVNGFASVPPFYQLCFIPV
Chain of Voltage-gated inwardly rectifying potassium channel KCNH2 (Homo sapiens) (Q12809 whole entry, looked up): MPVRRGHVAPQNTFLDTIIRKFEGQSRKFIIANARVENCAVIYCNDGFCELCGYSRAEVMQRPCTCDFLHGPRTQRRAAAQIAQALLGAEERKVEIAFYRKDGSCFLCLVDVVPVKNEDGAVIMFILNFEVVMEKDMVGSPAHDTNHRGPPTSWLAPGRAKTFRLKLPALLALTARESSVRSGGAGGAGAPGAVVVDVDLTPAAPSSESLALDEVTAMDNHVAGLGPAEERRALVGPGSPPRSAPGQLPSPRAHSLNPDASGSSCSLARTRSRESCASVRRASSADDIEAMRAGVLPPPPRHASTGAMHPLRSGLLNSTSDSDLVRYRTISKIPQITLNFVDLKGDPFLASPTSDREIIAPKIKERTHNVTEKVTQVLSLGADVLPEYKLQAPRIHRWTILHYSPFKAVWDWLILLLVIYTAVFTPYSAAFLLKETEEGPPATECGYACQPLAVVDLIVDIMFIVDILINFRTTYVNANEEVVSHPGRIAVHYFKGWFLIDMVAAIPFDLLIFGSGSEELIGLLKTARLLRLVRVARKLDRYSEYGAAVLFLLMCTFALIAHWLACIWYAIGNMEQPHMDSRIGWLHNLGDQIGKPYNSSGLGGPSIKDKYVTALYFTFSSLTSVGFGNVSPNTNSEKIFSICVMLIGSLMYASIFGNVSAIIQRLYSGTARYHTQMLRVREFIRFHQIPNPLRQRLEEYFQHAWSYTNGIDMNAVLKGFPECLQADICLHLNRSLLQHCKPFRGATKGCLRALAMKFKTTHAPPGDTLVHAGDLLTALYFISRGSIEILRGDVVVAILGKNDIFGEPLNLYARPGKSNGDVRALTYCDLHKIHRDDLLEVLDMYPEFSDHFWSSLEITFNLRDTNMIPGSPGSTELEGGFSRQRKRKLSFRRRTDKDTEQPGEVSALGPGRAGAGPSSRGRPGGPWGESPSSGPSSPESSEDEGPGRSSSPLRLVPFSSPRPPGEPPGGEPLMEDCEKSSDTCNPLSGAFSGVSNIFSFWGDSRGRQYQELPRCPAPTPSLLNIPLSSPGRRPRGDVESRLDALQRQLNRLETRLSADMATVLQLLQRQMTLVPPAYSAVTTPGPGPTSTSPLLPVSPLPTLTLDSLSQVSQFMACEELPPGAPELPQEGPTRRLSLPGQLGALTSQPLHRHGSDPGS
Chain of Acetylcholinesterase (Homo sapiens) (P22303 whole entry, looked up): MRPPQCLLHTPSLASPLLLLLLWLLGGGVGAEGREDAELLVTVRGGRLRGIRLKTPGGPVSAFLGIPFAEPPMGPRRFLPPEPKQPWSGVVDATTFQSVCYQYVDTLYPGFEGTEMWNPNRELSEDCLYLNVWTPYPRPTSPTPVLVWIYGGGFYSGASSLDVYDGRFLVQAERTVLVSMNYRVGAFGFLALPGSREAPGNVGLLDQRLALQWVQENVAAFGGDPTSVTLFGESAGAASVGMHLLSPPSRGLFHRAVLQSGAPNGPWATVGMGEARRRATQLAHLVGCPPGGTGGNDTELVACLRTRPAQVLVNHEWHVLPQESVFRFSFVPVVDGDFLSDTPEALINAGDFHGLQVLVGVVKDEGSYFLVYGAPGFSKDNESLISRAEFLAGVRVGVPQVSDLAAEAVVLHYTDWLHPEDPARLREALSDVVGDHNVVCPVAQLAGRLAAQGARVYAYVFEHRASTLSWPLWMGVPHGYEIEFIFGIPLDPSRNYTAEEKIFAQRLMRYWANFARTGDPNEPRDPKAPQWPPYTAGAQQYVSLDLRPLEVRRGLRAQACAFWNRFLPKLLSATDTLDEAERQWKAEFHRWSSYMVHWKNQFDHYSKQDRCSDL
Chain of Nuclear receptor subfamily 1 group I member 2 (Rattus norvegicus) (Q9R1A7 whole entry, looked up): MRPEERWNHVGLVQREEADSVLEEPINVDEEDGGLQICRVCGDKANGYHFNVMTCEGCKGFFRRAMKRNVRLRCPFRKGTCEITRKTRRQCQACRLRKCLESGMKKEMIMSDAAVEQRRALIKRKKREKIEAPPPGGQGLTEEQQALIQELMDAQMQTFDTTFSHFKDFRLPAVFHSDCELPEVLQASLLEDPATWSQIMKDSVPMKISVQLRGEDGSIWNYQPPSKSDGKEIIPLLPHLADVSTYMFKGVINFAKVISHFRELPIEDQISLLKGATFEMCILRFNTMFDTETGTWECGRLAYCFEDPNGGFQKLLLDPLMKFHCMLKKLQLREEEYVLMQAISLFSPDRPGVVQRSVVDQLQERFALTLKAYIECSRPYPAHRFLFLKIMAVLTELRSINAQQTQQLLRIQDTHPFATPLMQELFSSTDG

Turning to `CC(C)(C1CCC(O)CC1)C1CCC(O)CC1` (stereo unspecified), the Potency result in assay [1], in assay [3], in assay [5], in assay [6], in [7] and in [8] was “inactive” throughout. The Potency result in [9], in assay [10], in assay [12], in assay [13] and in assay [14] was “inactive” throughout. Also, the compound was classed as inactive in assay [2] and in [4]. In assay [11], the Potency was 71 µM (active).

As to `CC(C)(O)C(Cl)(Cl)Cl`, the Potency entry in assay [1], in assay [5], in assay [15], in [17], in assay [7] and in assay [8] was “inactive” each time. The Potency result in assay [9], in assay [10], in assay [11], in [18], in assay [12] and in [13] was “inactive” each time. For the same compound, in assay [14], the Potency result was “inactive”. For the same compound, the result in assay [2] and in assay [4] was inactive. In addition, in assay [16], the max activation is -2.13%.

In the case of `O=P(O)(O)CN(CP(=O)(O)O)CP(=O)(O)O`, the Potency result in assay [1], in assay [3], in [5], in [15], in assay [6] and in [8] was “inactive” in each case. Further, the Potency entry in assay [9], in assay [10], in assay [11], in [18], in assay [12] and in assay [13] was “inactive” throughout. The Potency result in assay [14] is “inactive”. Further, the compound was classed as inactive in [2] and in assay [4].

In the case of `ClCCN1CCCC1`, the Potency result in assay [1], in assay [3], in assay [5], in assay [15], in [6] and in assay [7] was “inactive” in each case. For the same compound, the Potency entry in [8], in assay [9], in assay [10], in [18], in assay [12] and in [13] was “inactive” in each case. In addition, the Potency entry in assay [14] is “inactive”. Also, the call in assay [2] and in [4] was inactive.

`Cc1ccc2c(c1)C1CN(C)CCC1N2` (stereo unspecified): the activity change, negative = cytotoxicity in [1] was -7.69% [at 19 µM]; in assay [3], -2.08% [at 19 µM]; in [5] it was -0.14% [at 19 µM]. Further, the caspase activation in assay [2] was -1.19% [at 19 µM]. The caspase-3/7 activation in assay [4] was -0.28% [at 19 µM]. For the same compound, in assay [15], the activation is -3.35% [at 19 µM]. Also, in assay [16], the max activation was 1.15%. For the same compound, the Potency result in [17] was “inactive”. For the same compound, the activity, negative = inhibition in [6] was -0.458% [at 23.6 µM]. Besides, the activity change, negative = inhibition is -10.6% [at 23.8 µM] in assay [8]; -0.336% [at 23.6 µM] in assay [9]; -12.5% [at 23.6 µM] in assay [11]; 0.693% [at 23.6 µM] in [18]; -9.94% [at 15.8 µM] in [13]; 8.41% [at 23.6 µM] in [14]. Moreover, the Potency in [10] was 4.25 µM (active).

As for `CCCC(C)(COC(N)=O)COC(N)=O`, the Potency result in [1], in [5], in [17], in assay [6], in assay [7] and in assay [8] was “inactive” in each case. Besides, the Potency entry in assay [9], in assay [10], in [12] and in assay [13] was “inactive” throughout. The compound was called inactive in assay [2] and in assay [4]. For the same compound, the Potency is 51.5 µM (active) in [15] and 33.7 µM (active) in assay [11]. Besides, the max activation in assay [16] is -1.03%.

Regarding `CN=CNc1ccc(C)cc1C`, the Potency entry in assay [1], in [3], in assay [5], in assay [15], in assay [6] and in assay [7] was “inactive” each time. For the same compound, the Potency result in assay [8], in assay [9], in [10], in assay [11], in assay [18] and in assay [12] was “inactive” throughout. The Potency result in assay [14] is “inactive”. Further, the call in [2] and in assay [4] was inactive.
